# Only some compounds are listed: those with a hit (about 1.8% of all), similar ones and a draw of the others.
# GSTO1 inh: GSTO1 inhibition, counter-screen for RBBP9 inhibitors; recombinant GSTO1, activity-based probe fluorescence polarization; AID 1974; inhibition, % at 5.96 µM; 1.1% of 300,000 active; P78417;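 active = inhibition above the campaign mean inhibition plus 3 SD, cut at about 35% in these data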;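 also: 0% = GSTO1-1 with DMSO and 100% = wells lacking GSTO1-1 enzyme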
# LYPLA1 counter: blocks human lysophospholipase 1, a PME1 counter-screen. inhibition, % at 5.9 µM. O75608. 0.16% of 320,000 active. AID 2174. recombinant LYPLA1, FP-Rh probe fluorescence polarization;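 active = inhibition above the mean of all tested compounds plus 3 SD, set per campaign, cut at about 14% in these data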;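 also: inhibitors block serine hydrolase probe labeling of LYPLA1 so polarization falls; 0% = enzyme with DMSO and 100% = wells lacking LYPLA1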
# Target sequence (O75608 whole entry, looked up): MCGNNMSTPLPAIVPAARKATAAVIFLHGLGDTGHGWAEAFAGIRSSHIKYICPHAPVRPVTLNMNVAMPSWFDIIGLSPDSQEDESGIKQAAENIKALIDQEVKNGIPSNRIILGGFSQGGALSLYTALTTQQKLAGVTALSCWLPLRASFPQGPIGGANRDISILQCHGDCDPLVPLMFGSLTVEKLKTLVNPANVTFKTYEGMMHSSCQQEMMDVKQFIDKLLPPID
# PAD4 FP inh: PAD4 (human) enzyme inhibition; 0.41% of 330,000 active; recombinant PAD4, RCA probe fluorescence polarization; inhibition, % at 6.36 µM; Q9UM07;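 active = percent inhibition above a cutoff equal to the mean of all tested compounds plus 3 SD, cut at about 15% in these data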;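 also: 0% = PAD4 with RCA probe and DMSO and 100% = probe without PAD4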
# PME-1 primary: blocks human protein phosphatase methylesterase 1 | Q9Y570 | recombinant PME-1, FP-Rh probe fluorescence polarization | inhibition, % at 5.9 µM | 0.53% of 320,000 active;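 active = inhibition above the campaign mean of all compounds plus 3 SD, cut at about 26% in these data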;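 also: competitive labeling of PME-1 active site by serine hydrolase directed probe; 0% = PME-1 with DMSO and 100% = wells lacking PME-1 enzyme; inhibitors block probe labeling so polarization falls and inhibition rises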
# LYPLA2 counter: LYPLA2 (human) inhibition in PME1 counter-screen; 0.38% of 320,000 active; AID 2177; recombinant LYPLA2, FP-Rh probe fluorescence polarization; O95372; inhibition, % at 5.9 µM;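 active = inhibition above the screen-wide mean plus 3 SD, limit set per campaign, cut at about 26% in these data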;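 also: 0% = LYPLA2 with DMSO and 100% = wells lacking LYPLA2 enzyme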
# Target sequence (O95372 whole entry, looked up): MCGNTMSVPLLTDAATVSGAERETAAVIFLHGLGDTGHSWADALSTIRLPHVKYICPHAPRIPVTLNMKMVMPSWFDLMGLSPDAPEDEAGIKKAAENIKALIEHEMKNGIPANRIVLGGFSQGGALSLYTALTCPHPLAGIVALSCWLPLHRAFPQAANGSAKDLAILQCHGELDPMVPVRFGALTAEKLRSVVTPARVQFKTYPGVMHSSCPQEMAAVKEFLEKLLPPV
# Fam108B counter: Fam108B inhibition, counter-screen for RBBP9 inhibitors; 0.33% of 300,000 active; inhibition, % at 9.51 µM; recombinant Fam108B, FP-Rh probe fluorescence polarization;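 active = inhibition above the screen mean inhibition plus 3 SD, computed separately per campaign, cut at about 18% in these data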;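 also: inhibitors lower polarization as less probe binds the enzyme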
# Active calls of the source: *; . = no result shown.
SMILES,GSTO1 inh,LYPLA1 counter,PAD4 FP inh,PME-1 primary,LYPLA2 counter,Fam108B counter
COCC(=O)NCc1ccc2c(c1)cc(C)n2C,1,3,15*,7,-6,0
COc1cc(/C=C(\C#N)C(=O)c2ccc(O)c(O)c2)cc(I)c1O,45*,-7,-32,-24,-12,-3
COc1ccc2cc(/C(C)=N/NC(=S)Nc3cc(S(=O)(=O)N4CCOCC4)ccc3N3CCOCC3)ccc2c1,-17,-6,-1,-6,-7,-6
COc1ccccc1NCC(=O)NC(=O)NC1CCCCC1,.,.,-1,.,.,.
Cc1cc(C)c2c(N)c(C(=O)NN)sc2n1,12,12,-9,32*,5,6
O=C(O)c1ccc(N/N=C/c2ccc(OC(=O)c3ccccc3Cl)cc2)cc1,0,0,1,18,26*,17
COc1ccc(N(CCOc2ccccc2)S(=O)(=O)c2ccccc2)cc1,.,-1,-1,-1,1,.
O=C(COC(=O)c1ccc([N+](=O)[O-])s1)NC(c1ccccc1)c1ccccc1,37*,1,-11,10,1,10
O=S(=O)(Nc1ccc(O)c2ccccc12)c1ccc(Br)cc1,61*,-4,19*,4,-1,-1
CCN1C/C(=C/c2ccc(OC)c(O)c2)C(=O)/C(=C/c2ccc(OC)c(O)c2)C1,26,4,-2,2,4,-4
C/C(=N\NC(=O)c1ccn(C)n1)c1cccc(NC(=O)c2ccncc2)c1,1,-3,-3,-3,0,3
Cc1ccc(S(=O)(=O)c2nc(S(C)(=O)=O)sc2N2CCCCC2C)cc1 (stereo not drawn),-10,-1,-5,6,8,2
CC1(OC(=O)CCc2ccccc2)C(=O)C=C2C=C3CCCN3C=C2C1=O (stereo not drawn),36*,-5,-11,4,-6,3
COc1ccc(NC(=O)c2c[nH]n3c(=O)cc(C4CCN(C(=O)OC(C)(C)C)CC4)nc23)cc1Cl,-4,1,-3,33*,-3,5
CCN1C(=O)/C(=C2/Sc3ccccc3N2CC)S/C1=N\c1ncn[nH]1,-3,10,-1,34*,3,14
CN(C)c1ccc(NC(=O)Nc2ccc3snnc3c2)cc1,10,-9,-1,32*,1,9
CCC(C)N=C1SCC(C)(/C=N/O)S1 (stereo not drawn),15,3,-1,6,9,6
CCOc1ccc(S(=O)(=O)N2CCCC(C(=O)NCCN3CCOCC3)C2)cc1Cl (stereo not drawn),6,1,-3,-1,2,-2
O=C1c2cccc3c(N4CCCCC4)ccc(c23)C(=O)N1c1cccc(O)c1,-18,-22,-23,27*,-28,-22
O=C(CN1C(=O)C2C3C=CC(C3)C2C1=O)Nc1nc2ccccc2[nH]1 (stereo not drawn),-4,5,-4,-2,2,-2
COc1cc(/C=N\Nc2nc3ccccc3o2)cc(OC)c1OC,6,-1,-5,29*,2,0
Cc1ccc(C(=O)N/C(=C\c2ccc(-c3ccccc3[N+](=O)[O-])o2)C(=O)NCCCN2CCOCC2)cc1,36*,4,-11,12,5,3
CC1(C)CC(=O)C2=C(C1)OC(N)=C(C#N)C2C#Cc1ccccc1 (stereo not drawn),35*,2,3,1,4,1
Cc1ccc(S(=O)(=O)NCCSc2nnnn2-c2cc(C)ccc2C)cc1,35*,-5,-5,8,-8,4
Cc1ccccc1S(=O)(=O)Cc1ccc(C(=O)NCCCN2CCC(C)CC2)o1,-7,-3,-3,-13,3,2
SMILES,GSTO1 inh,LYPLA1 counter,PAD4 FP inh,PME-1 primary,LYPLA2 counter,Fam108B counter
COc1cc(C#Cc2ccc3cc(C(C)(C)O)oc(=O)c3c2)cc(OC)c1,.,0,-5,0,5,.
CC(C)=C(NC(=O)c1ccccc1)C(=O)NCc1ccccc1,3,3,-2,2,-1,0
O=C(c1ccccc1C(=O)N(c1ccccc1)c1ccccc1)N1CCCCC1,-2,-1,5,-2,3,-1
C/C(=N/Nc1ccnc2cc(Cl)ccc12)c1ccc(N)cc1,-1,-6,1,36*,-9,6
CCC(C)(C)N(C(=O)CCC(=O)Nc1cc(C)on1)C(C(=O)NC(C)(C)C)c1ccc(OC)cc1 (stereo not drawn),2,-1,-1,-4,2,-4
COc1cccc(-c2nnc(Nc3nc4c(F)cccc4s3)o2)c1,0,5,0,44*,0,9
CC(=O)NCc1ccc(C(=O)CCl)cc1,50*,5,4,-1,-5,-1
CC(C)c1onc(C(=O)NCCc2ccccc2)c1[N+](=O)[O-],37*,3,-1,-1,3,2
CC(NC(=O)c1ccc(F)cc1)C(=O)NC1=NCCS1 (stereo not drawn),3,0,1,6,-1,8
Cc1ccccc1C(=O)NCCCNC(=O)c1ccccc1C,7,1,1,1,7,1
O=C(CSc1cccc(C(F)(F)F)c1)Nc1cc(S(=O)(=O)N2CCCC2)ccc1Cl,-4,-7,1,49*,-15,-6
O=C(O)c1ccc(/C=N/NC(=O)c2ccc(CN3c4cccc5cccc(c45)S3(=O)=O)cc2)cc1,-41,-25,-10,-38,-12,-23
COc1ccc(N2CCN(C(=O)CNC(=O)Cn3cnc4sc(C)c(C)c4c3=O)CC2)cc1,-2,3,0,-6,1,-1
CCOc1cc2c(cc1OCC)CN(C(=O)c1cccc(S(=O)(=O)N3CCCC3)c1)CC2,.,-1,-1,0,3,.
COc1ccccc1NC(=O)c1sc2nc(-c3ccco3)ccc2c1N,-1,-10,-8,70*,-6,10
CC(=O)NS(=O)(=O)c1ccc(NC(=O)CN2C(=O)C3C4C=CC(C4)C3C2=O)cc1 (stereo not drawn),3,4,-5,-4,-1,2
CC(C)c1onc(C(=O)NCc2ccc(F)cc2)c1[N+](=O)[O-],37*,9,5,6,6,-2
COc1cccc(-c2cc(C(=O)Nc3cnn(Cc4ccccc4C)c3)no2)c1,-3,-6,1,0,4,1
Nc1cc(OCC(F)(F)F)cc([N+](=O)[O-])c1,-2,-1,1,-4,14,7
CCOC(=O)c1ccc(N2NC(=O)/C(=C/c3ccc(OC(=O)c4ccco4)c(OC)c3)C2=O)cc1,37*,0,-2,2,5,9
c1ccc2sc(Nc3nc4cc5c(cc4s3)OCO5)nc2c1,0,-1,-2,47*,0,3

# Assay outcomes: PubChem BioAssay, The Scripps Research Institute Molecular Screening Center
